# Results taken from PubChem BioAssay (NCATS).
# A number with no mark means an inactive call. Calls of active or inactive are those of the source. The call rests on the fitted dose curve; in most records, active means well fitted activation curve with a large enough effect; inconclusive means small, poorly fitted or top-dose-only effect; inactive means flat fitted curve, though single readings scatter.
# Test: Cellular Toxicity (caspase-3) HepG2 (AID 654);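 further: cells exposed to compound for 16 hours before reading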
# Conditions: HepG2 caspase-3 activation, luminescence, 0% = DMSO only, 100% = tamoxifen; series mostly up to 92.2 µM; caspase-3 activation: at the top concentration
# Source text: NIH Chemical Genomics Center [NCGC]
# NIH Molecular Libraries Screening Centers Network [MLSCN]
# National Institutes of Environmental Health Sciences [NIEHS]
# National Toxicology Program [NTP]
# We have developed a 1536-well cell-based assay for quantitative high throughput screening (qHTS) against a number of cell lines to determine in vitro caspase 3/7 of small molecules. This particular assay uses the HepG2 cell line which is derived from human hepatocellular carcinoma.
# NCGC Assay Protocol Summary:
# The Caspase-Glo 3/7 assay (Promega) is a homogeneous method to measure caspase-3 and caspase-7 activities in cultured cells. The quantitation of caspase 3/7 activity is based on the cleavage of a peptide-aminoluciferin substrate. After caspase cleaves the substrate the free aminoluciferin is liberated and serves as the substrate of luciferase, which generates the light. The luminescent signal is proportional to amount of caspase 3/7 activity present.
# Using the Caspase-Glo 3/7 assay, the amount of caspase 3/7 activity was measured in the HepG2 cell line with complete culture medium following compound treatment for 16 hours. The assay was performed in opaque white 1536-well plates. In the screen, tamoxifen and doxorubicin were used as positive controls. Library compounds were measured for their ability to cause the activation of caspase 3/7 in the cell line, as reflected by an increase in luminescence signal, in a concentration-dependent manner. Data were normalized to the controls for basal activity (DMSO only) and 100% stimulation (100 uM tamoxifen). AC50 values were determined from concentration-response data modeled with the standard Hill equation.
# qHTS protocol for caspase 3/7 assay in HepG2 cells
# [Step] [Parameter] [Value] [Description]
# 1. Reagent; 5 uL; 1500 HepG2 cells/well
# 2. Time; 5 hr; 37 °C incubation
# 4. Controls; 23 nL; Tamoxifen 0.23 uM to 100 uM & Doxorubicin 7.0 pM to 100 uM
# 5. Time; 16 hr; 37 °C incubation
# 6. Reagent; 5 uL; Caspase-Glo 3/7 reagent
# 7. Time; 20 min; Room Temperature
# 8. Detection; Luminescence; Viewlux plate reader
# Keywords: caspase 3/7, apoptosis, HepG2 cell line, luminescence, NTPHTS, NTPHTS_NCGC, NIEHS, EPA, DSSTox, MLSMR, MLSCN, NIH Roadmap, qHTS, NCGC
Structure (SMILES),caspase-3 activation [%],outcome
Cn1c(=O)c2[nH]cnc2n(C)c1=O,-0.361,
O=c1[nH]cc(F)c(=O)[nH]1,0.0472,
Nc1ccn([C@H]2CC[C@@H](CO)O2)c(=O)n1,-0.117,
Nc1c2c(nc3ccccc13)CCCC2,-0.047,
O=c1c(-c2ccc(O)cc2)coc2cc(O)cc(O)c12,6.99,
CC(C)NCC(O)c1ccc(O)c(O)c1 (stereo not given),-1.05,
Clc1ccc(C(c2ccccc2Cl)C(Cl)Cl)cc1 (stereo not given),0.639,
Cn1c(=O)c2c(ncn2C)n(C)c1=O,-0.45,
COc1cc2c(c(OC)c1OC)-c1ccc(OC)c(=O)cc1[C@@H](NC(C)=O)CC2,,inactive
CCC1(c2ccccc2)C(=O)NCNC1=O,0.925,
CC(C)C(=O)Nc1ccc([N+](=O)[O-])c(C(F)(F)F)c1,-0.244,
Cc1cn([C@H]2C[C@H](N=[N+]=[N-])[C@@H](CO)O2)c(=O)[nH]c1=O,0.189,
NS(=O)(=O)c1cc2c(cc1Cl)NCNS2(=O)=O,-0.38,
NCCS(=O)(=O)O,1.29,
N[C@@H](Cc1c[nH]c2ccc(O)cc12)C(=O)O,0.594,
Cc1cn([C@H]2C=C[C@@H](CO)O2)c(=O)[nH]c1=O,,inactive
COc1ccc(CCN(C)CCCC(C#N)(c2ccc(OC)c(OC)c2)C(C)C)cc1OC (stereo not given),1.23,
COc1ccc2[nH]cc(CCNC(C)=O)c2c1,,inactive
Cc1ccc(-c2cc(C(F)(F)F)nn2-c2ccc(S(N)(=O)=O)cc2)cc1,5.35,
COc1ccc2c(c1)c(CC(=O)O)c(C)n2C(=O)c1ccc(Cl)cc1,0.907,
